{"source": "PubChem BioAssay (EPA / NIEHS)", "note": "Calls of active or inactive are those of the source. The calls were made as follows: active = hit-call score of the fitted dose curve at least 0.9, where 1 is the maximum; inactive = score below 0.9."}
{"biological_target": "Hepatocyte nuclear factor 3-beta (Homo sapiens) (UniProt Q9Y261)", "sequence (Q9Y261 whole entry, looked up)": "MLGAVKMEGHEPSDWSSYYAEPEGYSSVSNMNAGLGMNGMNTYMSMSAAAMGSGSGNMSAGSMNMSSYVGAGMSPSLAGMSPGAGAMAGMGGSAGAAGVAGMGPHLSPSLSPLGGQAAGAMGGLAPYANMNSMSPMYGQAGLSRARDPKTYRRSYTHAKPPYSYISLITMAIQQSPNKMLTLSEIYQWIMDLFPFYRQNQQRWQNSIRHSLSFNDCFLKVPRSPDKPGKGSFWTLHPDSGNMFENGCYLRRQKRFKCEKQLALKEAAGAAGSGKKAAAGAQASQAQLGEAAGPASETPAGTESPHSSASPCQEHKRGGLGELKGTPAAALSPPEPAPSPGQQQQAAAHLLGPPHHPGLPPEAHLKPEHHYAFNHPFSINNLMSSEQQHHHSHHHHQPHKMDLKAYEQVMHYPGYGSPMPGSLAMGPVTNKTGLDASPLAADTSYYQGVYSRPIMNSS", "assay": "ATG_FoxA2_CIS: Attagene CIS-FACTORIAL HepG2 Assay for human Forkhead box A2 (FOXA2) (AID 2282942)", "conditions": "HepG2 cis-reporter transcription factor activity, 24 h; actives raise or lower the signal", "method": "ATG_CIS is a cell-based, multiplexed-readout assay that uses HepG2, a human liver cell line, with measurements taken at 24 hours after chemical dosing in a 24-well plate.ATG_FoxA2_CIS is one of 52 assay component(s) measured or calculated from the ATG_CIS assay. It is designed to make measurements of mRNA induction, a form of inducible reporter, as detected with fluorescence intensity signals by Reverse transcription polymerase chain reaction (RT-PCR) and Capillary electrophoresis technology.Data from the assay component ATG_FoxA2_CIS was analyzed into 1 assay endpoint. This assay endpoint, ATG_FoxA2_CIS, was analyzed with bidirectional fitting relative to DMSO as the negative control and baseline of activity. Using a type of inducible reporter, measures of mRNA for gain or loss-of-signal activity can be used to understand the reporter gene at the transcription factor-level as they relate to the gene FOXA2. Furthermore, this assay endpoint can be referred to as a primary readout, because this assay has produced multiple assay endpoints where this one serves a reporter gene function. To generalize the intended target to other relatable targets, this assay endpoint is annotated to the dna binding intended target family, where the subfamily is forkhead box protein.\nHuman liver HepG2 cells are transiently transfected with multiple reporter transcription units (MRTUs) in 6-well plates using FuGene 6 reagent (Roche; 3 ml FuGene/1 mg DNA). The MRTU constructs are regulated by a cis-regulating element (promoter). […] A major difference between the CIS and TRANS system is that in CIS activities of endogenous TFs are measured, whereas the TRANS assay evaluates changes in activities of exogenous, chimeric NR-Gal4 proteins. […] At the end of 24 hour incubation, total RNA was isolated using TriZol reagent (Invitrogen). The isolated RNA is then reverse-transcribed using oligo(dT) primer and Mo-MLV reverse transcriptase (Invitrogen) with DNAse I (Ambion) treatment for 30 min. The one-tenth of the produced cDNA was amplified by PCR using Taq DNA polymerase (Invitrogen) and two reporter sequence-specific primers. The PCR products were fluorescently labeled by primer extension with 6-arboxyfluorescein (6-FAM) 5'-labeled reporter sequence-specific primer (2 min at 95 C, 20 s at 68 C and 10 min at 72 C) and these products were digested with 5U of HpaI (New England Biolabs) for 2h at 37 C. The fragments were purified using Qiaquick PCR columns (Qiagen), analyzed on an ABI 3130xL genetic analyzer (Applied Biosystems) with peak positions identified by using a set of X-rhodamine (ROX)-labeled MapMarker1000 molecular weight standards (BioVentures). The raw capillary electrophoresis data was processed using Attagraph software (Attagene)."}
{"compound": "CC[N+](CC)(CC)CC", "outcome": "inactive"}
{"compound": "C=CCCl", "outcome": "inactive"}
{"compound": "CCOP(=O)(OCC)SCCSCC", "outcome": "inactive"}
{"compound": "COCC(=O)N(c1c(C)cccc1C)[C@H](C)C(=O)OC", "outcome": "inactive"}
{"compound": "CC(C)CC(C)(c1ccc(O)cc1)c1ccc(O)cc1", "outcome": "inactive"}
{"compound": "CC(C)[C@H](C(=O)OC(C#N)c1cccc(Oc2ccccc2)c1)c1ccc(OC(F)F)cc1", "note": "(stereo not given in full)", "outcome": "inactive"}
{"compound": "CCCCCCCCCCCCBr", "outcome": "inactive"}
{"compound": "Cc1cc(Cl)ccc1O", "outcome": "inactive"}
{"compound": "Cc1cc(Cl)ccc1OC(C)C(=O)O", "note": "(stereo not given)", "outcome": "inactive"}
{"compound": "CC(C)N(C(=O)CCl)c1ccccc1", "outcome": "inactive"}
{"compound": "CC(C)C(C)(N)C#N", "note": "(stereo not given)", "outcome": "inactive"}
{"compound": "O=C(NC(=O)c1c(F)cccc1F)Nc1cc(Cl)c(OC(F)(F)C(F)C(F)(F)F)cc1Cl", "note": "(stereo not given)", "outcome": "inactive"}
{"compound": "CCN(CCO)CCO", "outcome": "inactive"}
{"compound": "CCCCCCCCCCCCOS(=O)(=O)O", "outcome": "inactive"}
{"compound": "CN(C1CCCCC1)C1CCCCC1", "outcome": "inactive"}
{"compound": "O=C1C[C@@H]2OCC=C3CN4CC[C@]56c7ccccc7N1[C@H]5[C@H]2[C@H]3C[C@H]46", "outcome": "inactive"}
{"compound": "c1ccc(-c2cccc(-c3ccccc3)c2)cc1", "outcome": "inactive"}
{"compound": "C=CCN=C=S", "outcome": "inactive"}
{"compound": "Cc1cc(C)cc(C)c1", "outcome": "inactive"}
{"compound": "C=CC(=O)[O][Sn]([CH2]CCC)([CH2]CCC)[CH2]CCC", "AC50": "0.694 µM (active)"}
{"compound": "Clc1cnc(Oc2ccc(Oc3ncc(Cl)cc3Cl)cc2)c(Cl)c1", "outcome": "inactive"}
{"compound": "C[CH2][Hg][S]c1ccccc1C(=O)O", "outcome": "inactive"}
{"compound": "Cc1cc(-c2cc(C)c(N)c(C)c2)cc(C)c1N", "outcome": "inactive"}
{"compound": "Cc1ccc(OP(=O)(Oc2ccc(C)cc2C)Oc2ccc(C)cc2C)c(C)c1", "outcome": "inactive"}
{"compound": "FC(F)OCC(F)(F)C(F)(F)F", "outcome": "inactive"}
{"compound": "COc1ccccc1N", "outcome": "inactive"}
{"compound": "Cc1c([N+](=O)[O-])c(C)c([N+](=O)[O-])c(C(C)(C)C)c1[N+](=O)[O-]", "outcome": "inactive"}
{"compound": "CN(C)c1ccc(N=O)cc1", "outcome": "inactive"}
{"compound": "CC(C)(c1ccccc1)c1cc(-n2nc3ccccc3n2)c(O)c(C(C)(C)c2ccccc2)c1", "outcome": "inactive"}
{"compound": "OC(c1ccc(Cl)cc1)(c1ccc(Cl)cc1)c1cccnc1", "outcome": "inactive"}
{"compound": "CC1(C)COP(Oc2ccccc2)OC1", "outcome": "inactive"}
{"compound": "CCOC(=O)CC(=O)CCl", "AC50": "133 µM (active)"}
{"compound": "CC(C)[N+](=O)[O-]", "outcome": "inactive"}
{"compound": "CCOP(=S)(OCC)SCSc1cc(Cl)ccc1Cl", "outcome": "inactive"}
{"compound": "CCC[CH2][Sn]([CH2]CCC)([CH2]CCC)[CH2]CCC", "outcome": "inactive"}
{"compound": "ClCCN1CCOCC1", "outcome": "inactive"}
{"compound": "CCOP(=S)(OCC)SCS(=O)(=O)C(C)(C)C", "outcome": "inactive"}
{"compound": "O=C(O)CC(O)(CC(=O)O)C(=O)O", "outcome": "inactive"}
{"compound": "O=C1c2ccccc2C(=O)C1C(=O)C(c1ccccc1)c1ccc(Cl)cc1", "note": "(stereo not given)", "AC50": "11.9 µM (active)"}
{"compound": "C=CC(=O)OCC(COC(=O)C=C)(COC(=O)C=C)COC(=O)C=C", "outcome": "inactive"}
